Experimental data reported in the supplement of paper PMC9446081.
± gives the standard deviation of the averaged measurements.

Experiments:
Experiment in all cases: relative enzymatic activity vs untreated control (fraction); higher = less inhibition
Details in all cases: 100 µM; incubation time: 2 h at 37 C
DNA gyrase = tested on: DNA gyrase
Procedure: (§1)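 In vitro enzymatic inhibition assays (ProFoldin kits) for 12 purified essential E. coli enzymes or complexes, each treated with 218 active antibacterial compounds at 100 µM for 2 h at 37°C. Read-outs were fluorescence or absorbance (phosphate detection, dye binding), converted to activity via standard curves and expressed relative to untreated DMSO controls.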

DNA helicase = DNA helicase (UniProt P0ACB1)
Procedure: as §1

DNA polymerase = DNA polymerase (UniProt P10443)
Procedure: as §1

DNA primase = DNA primase (UniProt P0ABS7)
Procedure: as §1

GlmU = GlmU (UniProt A7ZTU1)
Procedure: as §1

Guanlyate kinase = Guanlyate kinase (UniProt Q0TBG1)
Procedure: as §1

MurA = MurA (UniProt Q3YX52)
Procedure: as §1

MurD = molecular target: T1, MurD (UniProt P14900)
T1 sequence (whole entry): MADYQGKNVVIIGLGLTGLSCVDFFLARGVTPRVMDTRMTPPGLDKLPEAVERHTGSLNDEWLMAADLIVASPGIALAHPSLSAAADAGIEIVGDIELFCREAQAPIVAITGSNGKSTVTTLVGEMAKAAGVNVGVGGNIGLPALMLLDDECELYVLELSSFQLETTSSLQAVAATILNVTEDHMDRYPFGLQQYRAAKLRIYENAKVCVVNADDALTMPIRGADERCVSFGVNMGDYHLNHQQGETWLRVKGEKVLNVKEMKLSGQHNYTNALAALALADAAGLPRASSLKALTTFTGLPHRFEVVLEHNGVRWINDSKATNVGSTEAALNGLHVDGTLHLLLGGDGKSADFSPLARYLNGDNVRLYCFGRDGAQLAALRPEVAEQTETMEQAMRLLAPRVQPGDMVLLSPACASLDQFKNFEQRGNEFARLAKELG
Procedure: as §1

MurF = molecular target: T2, MurF (UniProt P11880)
T2 sequence (whole entry): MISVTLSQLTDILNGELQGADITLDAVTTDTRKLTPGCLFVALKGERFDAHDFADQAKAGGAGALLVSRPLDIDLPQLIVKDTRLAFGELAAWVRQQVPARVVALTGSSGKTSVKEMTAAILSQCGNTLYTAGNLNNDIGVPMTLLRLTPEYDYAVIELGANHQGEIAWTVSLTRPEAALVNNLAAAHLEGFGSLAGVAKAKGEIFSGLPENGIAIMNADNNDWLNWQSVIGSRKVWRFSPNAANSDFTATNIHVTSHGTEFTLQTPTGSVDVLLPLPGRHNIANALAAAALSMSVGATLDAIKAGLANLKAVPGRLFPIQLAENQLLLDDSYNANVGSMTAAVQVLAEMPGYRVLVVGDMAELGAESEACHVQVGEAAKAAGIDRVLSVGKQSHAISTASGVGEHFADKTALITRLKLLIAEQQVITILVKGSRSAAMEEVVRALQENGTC
Procedure: as §1

RNA polymerase = tested on: RNA polymerase
Procedure: as §1

DNA ligase = DNA ligase (UniProt B1XA82)
Procedure: as §1

DNA ligase, sequence (B1XA82 whole entry): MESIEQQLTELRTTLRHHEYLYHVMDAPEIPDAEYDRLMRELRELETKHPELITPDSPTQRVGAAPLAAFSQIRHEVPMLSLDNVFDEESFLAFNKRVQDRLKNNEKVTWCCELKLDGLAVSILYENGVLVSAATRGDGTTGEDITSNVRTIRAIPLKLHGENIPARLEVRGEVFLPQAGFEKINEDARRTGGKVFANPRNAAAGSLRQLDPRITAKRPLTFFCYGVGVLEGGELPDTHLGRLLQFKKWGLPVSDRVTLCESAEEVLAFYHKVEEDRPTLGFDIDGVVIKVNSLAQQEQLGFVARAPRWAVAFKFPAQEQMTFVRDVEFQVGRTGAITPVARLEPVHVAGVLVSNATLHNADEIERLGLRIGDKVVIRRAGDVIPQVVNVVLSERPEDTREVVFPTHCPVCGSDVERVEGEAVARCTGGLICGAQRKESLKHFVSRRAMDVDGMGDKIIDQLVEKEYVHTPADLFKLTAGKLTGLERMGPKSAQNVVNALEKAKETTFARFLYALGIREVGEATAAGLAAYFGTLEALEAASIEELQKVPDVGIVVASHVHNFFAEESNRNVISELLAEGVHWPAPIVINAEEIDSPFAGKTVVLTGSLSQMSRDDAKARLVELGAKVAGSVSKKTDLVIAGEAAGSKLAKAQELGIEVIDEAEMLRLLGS
DNA polymerase, sequence (P10443 whole entry): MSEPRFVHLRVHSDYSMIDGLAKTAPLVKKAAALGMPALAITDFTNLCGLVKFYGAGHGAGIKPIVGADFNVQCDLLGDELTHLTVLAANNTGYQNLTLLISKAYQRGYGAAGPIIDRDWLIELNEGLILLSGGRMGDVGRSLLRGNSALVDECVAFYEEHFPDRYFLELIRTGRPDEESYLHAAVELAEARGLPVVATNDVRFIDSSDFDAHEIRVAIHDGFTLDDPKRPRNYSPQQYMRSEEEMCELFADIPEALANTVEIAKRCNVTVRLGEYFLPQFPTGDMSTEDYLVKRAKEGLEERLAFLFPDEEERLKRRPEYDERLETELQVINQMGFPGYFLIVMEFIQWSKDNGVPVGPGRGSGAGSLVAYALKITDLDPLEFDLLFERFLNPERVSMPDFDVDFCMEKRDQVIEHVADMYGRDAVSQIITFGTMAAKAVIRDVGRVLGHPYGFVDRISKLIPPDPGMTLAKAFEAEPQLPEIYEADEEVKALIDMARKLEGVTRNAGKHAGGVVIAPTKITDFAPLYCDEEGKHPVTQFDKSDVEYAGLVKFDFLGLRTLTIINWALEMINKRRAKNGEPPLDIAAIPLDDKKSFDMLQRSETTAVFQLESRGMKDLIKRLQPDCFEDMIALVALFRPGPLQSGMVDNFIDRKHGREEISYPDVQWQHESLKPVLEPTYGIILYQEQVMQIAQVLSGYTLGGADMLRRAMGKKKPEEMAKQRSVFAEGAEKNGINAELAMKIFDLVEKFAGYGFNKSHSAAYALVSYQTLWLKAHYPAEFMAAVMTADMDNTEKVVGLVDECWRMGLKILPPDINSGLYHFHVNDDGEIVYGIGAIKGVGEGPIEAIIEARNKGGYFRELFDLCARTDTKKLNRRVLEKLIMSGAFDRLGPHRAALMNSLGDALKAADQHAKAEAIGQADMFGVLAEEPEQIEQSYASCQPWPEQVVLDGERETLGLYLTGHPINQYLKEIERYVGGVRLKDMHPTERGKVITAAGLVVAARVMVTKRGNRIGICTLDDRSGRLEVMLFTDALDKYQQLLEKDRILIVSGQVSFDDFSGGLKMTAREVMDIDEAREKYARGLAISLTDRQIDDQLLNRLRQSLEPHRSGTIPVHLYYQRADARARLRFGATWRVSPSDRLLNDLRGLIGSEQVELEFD
DNA helicase, sequence (P0ACB1 whole entry): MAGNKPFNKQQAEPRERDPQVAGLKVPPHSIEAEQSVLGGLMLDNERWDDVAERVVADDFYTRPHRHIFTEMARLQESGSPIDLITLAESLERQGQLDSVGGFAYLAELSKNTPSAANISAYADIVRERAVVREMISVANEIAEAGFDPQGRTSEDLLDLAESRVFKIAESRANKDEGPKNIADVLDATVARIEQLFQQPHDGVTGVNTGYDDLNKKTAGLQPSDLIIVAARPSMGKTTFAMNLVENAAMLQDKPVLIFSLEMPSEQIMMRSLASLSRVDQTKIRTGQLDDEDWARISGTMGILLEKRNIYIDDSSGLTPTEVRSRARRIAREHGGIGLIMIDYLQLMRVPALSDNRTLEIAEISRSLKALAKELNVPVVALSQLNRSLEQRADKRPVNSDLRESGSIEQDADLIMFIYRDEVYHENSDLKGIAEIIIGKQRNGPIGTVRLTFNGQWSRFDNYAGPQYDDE
Guanlyate kinase, sequence (Q0TBG1 whole entry): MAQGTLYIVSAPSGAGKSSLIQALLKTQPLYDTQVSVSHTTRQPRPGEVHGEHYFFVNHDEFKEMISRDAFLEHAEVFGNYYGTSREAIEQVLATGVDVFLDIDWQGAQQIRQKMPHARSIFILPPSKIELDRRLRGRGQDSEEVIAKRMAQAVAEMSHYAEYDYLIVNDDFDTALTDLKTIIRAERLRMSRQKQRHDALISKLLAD
MurA, sequence (Q3YX52 whole entry): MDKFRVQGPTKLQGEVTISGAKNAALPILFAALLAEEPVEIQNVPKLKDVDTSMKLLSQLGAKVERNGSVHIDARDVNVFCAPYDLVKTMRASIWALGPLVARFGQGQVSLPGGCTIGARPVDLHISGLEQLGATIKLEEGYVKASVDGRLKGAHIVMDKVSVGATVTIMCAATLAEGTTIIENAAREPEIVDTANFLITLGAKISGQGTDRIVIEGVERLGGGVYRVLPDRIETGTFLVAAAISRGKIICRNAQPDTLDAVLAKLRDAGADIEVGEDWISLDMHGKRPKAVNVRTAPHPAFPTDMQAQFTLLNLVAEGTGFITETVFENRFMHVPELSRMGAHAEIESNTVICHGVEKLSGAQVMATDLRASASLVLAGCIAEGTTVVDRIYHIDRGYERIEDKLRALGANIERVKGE
DNA primase, sequence (P0ABS7 whole entry): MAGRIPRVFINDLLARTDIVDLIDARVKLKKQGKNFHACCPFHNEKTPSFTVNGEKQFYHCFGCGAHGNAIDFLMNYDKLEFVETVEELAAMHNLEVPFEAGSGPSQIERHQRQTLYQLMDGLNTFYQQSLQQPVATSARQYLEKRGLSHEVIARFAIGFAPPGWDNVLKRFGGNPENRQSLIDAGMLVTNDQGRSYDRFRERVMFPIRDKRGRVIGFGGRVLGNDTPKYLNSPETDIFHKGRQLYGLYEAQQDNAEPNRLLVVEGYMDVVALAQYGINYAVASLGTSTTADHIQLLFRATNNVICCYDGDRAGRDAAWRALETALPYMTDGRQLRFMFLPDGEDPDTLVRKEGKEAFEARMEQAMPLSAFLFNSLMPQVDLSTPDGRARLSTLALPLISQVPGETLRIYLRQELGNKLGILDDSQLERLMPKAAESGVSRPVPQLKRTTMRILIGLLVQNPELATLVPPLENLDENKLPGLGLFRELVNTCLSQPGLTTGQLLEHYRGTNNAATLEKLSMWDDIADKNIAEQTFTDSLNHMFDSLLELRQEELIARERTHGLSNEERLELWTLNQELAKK
GlmU, sequence (A7ZTU1 whole entry, looked up): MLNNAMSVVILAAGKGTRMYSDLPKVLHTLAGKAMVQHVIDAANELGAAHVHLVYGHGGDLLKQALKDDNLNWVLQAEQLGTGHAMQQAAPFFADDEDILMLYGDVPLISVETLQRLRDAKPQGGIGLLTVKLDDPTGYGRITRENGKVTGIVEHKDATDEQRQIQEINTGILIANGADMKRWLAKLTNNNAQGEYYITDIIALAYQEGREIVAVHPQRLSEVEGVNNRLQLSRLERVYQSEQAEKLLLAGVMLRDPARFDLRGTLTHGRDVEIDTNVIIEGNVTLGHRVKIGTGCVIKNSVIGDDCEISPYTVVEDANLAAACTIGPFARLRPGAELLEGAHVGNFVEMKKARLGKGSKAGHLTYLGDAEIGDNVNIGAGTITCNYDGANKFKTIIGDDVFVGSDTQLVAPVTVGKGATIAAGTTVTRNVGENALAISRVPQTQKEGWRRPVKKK

Structure (SMILES)	relative enzymatic activity (DNA gyrase)	relative enzymatic activity (DNA helicase)	relative enzymatic activity (DNA polymerase)	relative enzymatic activity (DNA primase)	relative enzymatic activity (GlmU)	relative enzymatic activity (Guanlyate kinase)	relative enzymatic activity (MurA)	relative enzymatic activity (MurD)	relative enzymatic activity (MurF)	relative enzymatic activity (RNA polymerase)	relative enzymatic activity (DNA ligase)
Cc1nnc(SCC2=C(C(=O)[O-])N3C(=O)C(NC(=O)Cn4cnnn4)C3SC2)s1.[Na+] (stereo not drawn)	1.26 ± 0.15	0.672 ± 0.26	1.45 ± 0.57	0.707 ± 0.18	0.951 ± 0.036	1.13 ± 0.052	0.255 ± 0.063	0.612 ± 0.43	0.89 ± 0.17	0.961 ± 0.05	–
C[C@H]1[C@H](NC(=O)/C(=N\OC(C)(C)C(=O)O)c2csc(N)n2)C(=O)N1S(=O)(=O)O	0.898 ± 0.25	0.534 ± 0.15	1.23 ± 0.28	0.8444 ± 0.0011	1.04 ± 0.031	1.04 ± 0.021	0.47 ± 0.14	0.623 ± 0.45	1.13 ± 0.55	0.869 ± 0.072	0.815 ± 0.086
CN[C@@H]1[C@H](O)[C@H](NC)[C@H]2O[C@@]3(O)C(=O)C[C@@H](C)O[C@H]3O[C@@H]2[C@H]1O	0.826 ± 0.36	0.508 ± 0.2	1.09 ± 0.072	0.8044 ± 0.0019	1 ± 0.033	1.06 ± 0.05	0.601 ± 0.16	0.624 ± 0.44	1.16 ± 0.02	0.91 ± 0.14	1.12 ± 0.086
Cl.Cl.N=C(NCCCCCCNC(=N)NC(=N)Nc1ccc(Cl)cc1)NC(=N)Nc1ccc(Cl)cc1	0.0297 ± 0.042	0.0449 ± 0.0094	0.365 ± 0.03	0.306 ± 0.046	0.9017 ± 0.0055	0.341 ± 0.043	0.108 ± 0.015	0.545 ± 0.35	0.871 ± 0.16	0.0331 ± 0.011	0.488 ± 0.68
O=[N+]([O-])c1ccc(O)c2ncccc12	0.501 ± 0.24	0.584 ± 0.12	0.979 ± 0.076	0.759 ± 0.023	1.03 ± 0.047	0.765 ± 0.026	0.291 ± 0.12	0.588 ± 0.39	0.989 ± 0.21	0.7483 ± 0.0011	0.808 ± 0.033
Cl.N=C(N)n1cccn1	0.0897 ± 0.13	0.649 ± 0.3	1.15 ± 0.22	0.868 ± 0.027	1.014 ± 0.0039	0.902 ± 0.2	0.813 ± 0.052	0.613 ± 0.43	0.939 ± 0.23	0.787 ± 0.012	1.13 ± 0.067
CN[C@@H]1[C@H](O[C@H]2[C@H](O[C@@H]3[C@@H](O)[C@H](O)[C@@H](NC(=N)N)[C@H](O)[C@H]3NC(=N)N)O[C@@H](C)[C@]2(O)CO)O[C@@H](CO)[C@H](O)[C@H]1O.CN[C@@H]1[C@H](O[C@H]2[C@H](O[C@@H]3[C@@H](O)[C@H](O)[C@@H](NC(=N)N)[C@H](O)[C@H]3NC(=N)N)O[C@@H](C)[C@]2(O)CO)O[C@@H](CO)[C@H](O)[C@H]1O	0.527 ± 0.36	0.498 ± 0.089	1.08 ± 0.055	0.853 ± 0.0042	1.001 ± 0.0056	0.983 ± 0.047	0.803 ± 0.02	0.922 ± 0.86	0.524 ± 0.73	0.481 ± 0.52	1.09 ± 0.32
O=C([O-])CCC(=O)OCC(NC(=O)C(Cl)Cl)C(O)c1ccc([N+](=O)[O-])cc1.[Na+] (stereo not drawn)	1.05 ± 0.13	0.463 ± 0.053	1.27 ± 0.34	0.718 ± 0.2	1.02 ± 0.042	1.025 ± 0.0099	0.872 ± 0.038	0.578 ± 0.37	0.957 ± 0.19	0.838 ± 0.064	0.965 ± 0.047
COC1=C(N)C(=O)c2nc(-c3nc(C(=O)O)c(C)c(-c4ccc(OC)c(OC)c4O)c3N)ccc2C1=O	0.611 ± 0.34	0.19 ± 0.014	1.03 ± 0.48	0.602 ± 0.05	0.789 ± 0.23	0.6758 ± 0.0058	0.072 ± 0.019	0.596 ± 0.39	1 ± 0.23	0.291 ± 0.026	0.732 ± 0.11
O=c1[nH]cc(F)c(=O)[nH]1	0.73 ± 0.39	0.568 ± 0.12	0.593 ± 0.47	0.852 ± 0.023	0.981 ± 0.051	0.86 ± 0.071	0.673 ± 0.18	0.572 ± 0.36	0.972 ± 0.2	0.688 ± 0.065	0.9871 ± 0.0093
Nc1ncn(C2OC(CO)C(O)C2O)c(=O)n1 (stereo not drawn)	0.722 ± 0.32	0.653 ± 0.16	1.27 ± 0.31	0.709 ± 0.21	1.14 ± 0.13	0.934 ± 0.14	0.786 ± 0.13	0.61 ± 0.4	0.987 ± 0.21	1.01 ± 0.18	1.318 ± 0.003
CCCCCCCCCCCCCCCC[N+](C)(C)C	0.633 ± 0.67	0.0316 ± 0.02	0.0628 ± 0.012	0.384 ± 0.054	0.198 ± 0.0053	0.644 ± 0.077	0.0456 ± 0.013	0.173 ± 0.085	0.106 ± 0.034	0.223 ± 0.0051	0.457 ± 0.13
COc1ccc(Cc2cnc(N)nc2N)cc1OC	0.752 ± 0.41	0.508 ± 0.059	1.21 ± 0.22	0.74 ± 0.24	1.019 ± 0.0077	0.993 ± 0.039	0.74 ± 0.026	0.583 ± 0.39	0.946 ± 0.2	0.9567 ± 0.0054	1.55 ± 0.21
O=C(O)c1cn(C2CC2)c2cc(N3CCNCC3)c(F)cc2c1=O	0.0423 ± 0.06	0.645 ± 0.22	0.688 ± 0.4	0.687 ± 0.18	1.09 ± 0.16	0.932 ± 0.065	0.705 ± 0.28	0.576 ± 0.41	0.991 ± 0.21	0.771 ± 0.006	–
C/C(=C\C(=O)OCCCCCCCCC(=O)O)C[C@@H]1OC[C@H](C[C@@H]2O[C@H]2[C@@H](C)[C@H](C)O)[C@@H](O)[C@H]1O	0.849 ± 0.24	0.52 ± 0.098	0.512 ± 0.72	0.807 ± 0.031	0.999 ± 0.045	1.06 ± 0.087	0.688 ± 0.19	0.607 ± 0.43	1.17 ± 0.52	0.935 ± 0.11	0.897 ± 0.013
CC(C)[C@@H](CC[C@@H](C)[C@H]1CC[C@H]2[C@@H]3[C@H](O)C[C@H]4C[C@@H](NCCCNCCCCN)CC[C@]4(C)[C@H]3CC[C@]12C)OS(=O)(=O)O	1.22 ± 0.062	0.08494 ± 0.00041	0.0811 ± 0.015	0.432 ± 0.11	0.899 ± 0.069	0.231 ± 0.024	0.17 ± 0.006	0.6 ± 0.42	0.896 ± 0.23	0.14 ± 0.012	0.712 ± 0.095
CON=C(C(=O)NC1C(=O)N2C(C(=O)O)=C(C[N+]3(C)CCCC3)CSC12)c1csc(N)n1.[Cl-] (stereo not drawn)	0.384 ± 0.0047	0.431 ± 0.059	1.28 ± 0.35	0.724 ± 0.23	0.969 ± 0.022	1.02 ± 0.026	0.222 ± 0.0031	0.568 ± 0.37	0.962 ± 0.17	0.897 ± 0.023	1.345 ± 0.0088
N[C@@H](C(=O)N[C@@H]1C(=O)N2C(C(=O)O)=C(Cl)CC[C@H]12)c1ccccc1	0.732 ± 0.43	0.524 ± 0.089	1.03 ± 0.087	0.831 ± 0.025	1 ± 0.036	0.943 ± 0.061	0.582 ± 0.21	0.603 ± 0.4	0.963 ± 0.22	0.811 ± 0.13	0.931 ± 0.12
CN(C)CCOC(c1ccccc1)c1ccccc1.Cn1c(=O)c2[nH]c(Cl)nc2n(C)c1=O	0.811 ± 0.45	0.604 ± 0.17	1.32 ± 0.34	0.75 ± 0.22	0.939 ± 0.018	1.05 ± 0.066	0.697 ± 0.022	0.596 ± 0.39	0.534 ± 0.75	0.923 ± 0.069	1.01 ± 0.12
CCn1cc(C(=O)O)c(=O)c2cc(F)c(N3CCNCC3)nc21	0.00427 ± 0.006	0.582 ± 0.19	0.579 ± 0.52	0.684 ± 0.19	1 ± 0.017	0.761 ± 0.07	0.839 ± 0.13	0.573 ± 0.39	0.982 ± 0.23	0.833 ± 0.03	1.03 ± 0.25
